PubChem BioAssay
For some of these results: Potency and affinity values are given separately. The source made the active and inactive calls. Unless noted, the rule behind the calls is not given here.

Legend:
[1] = antimalarial activity against Dd2 strain (AID 2302;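 active = growth inhibition above 50% at the single 2 µM test dose, taken to imply half-maximal potency below 2 µM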;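 note: 0% = DMSO untreated growth and 100% = chloroquine plus artemisinin killed control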); details: P. falciparum Dd2 in RBCs, LDH growth readout, 72 h; at 2 µM; active compounds read high
[2] = HepG2 cytotoxicity, primary screen, cytotoxicity control for P. falciparum antimalarial project, cell-based, ATP luminescence (AID 2303;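 active = inhibition above 50%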;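 note: 0% = DMSO wells and 100% = digitonin-killed cells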); details: HepG2 viability, 24-48 h, at 10 µM, active compounds read high
[3] = target: L-lactate dehydrogenase (Plasmodium falciparum (isolate CDC / Honduras)) (UniProt Q27743); assay: PfLDH activity inhibition – cell lysate, 3D7 strain, counter-screen for P. falciparum growth inhibition project (AID 2304);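 note: 0% = vehicle and 100% = reference inhibitor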; details: P. falciparum 3D7 crude extract, LDH APAD/NBT absorbance; at 2 µM; active compounds read high
Sequence of L-lactate dehydrogenase (Plasmodium falciparum (isolate CDC / Honduras)) (Q27743 whole entry, looked up): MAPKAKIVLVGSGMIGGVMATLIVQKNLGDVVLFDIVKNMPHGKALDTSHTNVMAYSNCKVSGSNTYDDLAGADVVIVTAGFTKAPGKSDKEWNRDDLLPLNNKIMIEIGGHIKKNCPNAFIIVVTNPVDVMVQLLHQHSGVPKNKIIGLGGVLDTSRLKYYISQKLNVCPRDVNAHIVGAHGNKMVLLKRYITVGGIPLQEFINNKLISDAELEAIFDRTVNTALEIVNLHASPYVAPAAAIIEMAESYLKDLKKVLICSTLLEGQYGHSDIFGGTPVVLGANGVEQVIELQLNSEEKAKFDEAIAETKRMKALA

[4] = inhibition of 3D7 malaria parasite growth – strain 3D7 (AID 2306);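 note: 0% = DMSO wells and 100% = chloroquine plus artemisinin control wells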; details: P. falciparum 3D7 erythrocytic growth, LDH absorbance, 72 h; at 2 µM; active compounds read high
[5] = target: Calcium-dependent protein kinase 1 (Plasmodium falciparum (isolate 3D7)) (UniProt P62344); assay: PfCDPK1 kinase inhibitors, biochemical, TCAMS library (AID 1159585; cut-off not given, nearly all actives have IC50 up to about 0.98 µM;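 note: inhibitors leave more ATP so luminescence rises with inhibition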); details: recombinant PfCDPK1, Kinase-Glo ATP depletion luminescence
Sequence of Calcium-dependent protein kinase 1 (Plasmodium falciparum (isolate 3D7)) (P62344 whole entry, looked up): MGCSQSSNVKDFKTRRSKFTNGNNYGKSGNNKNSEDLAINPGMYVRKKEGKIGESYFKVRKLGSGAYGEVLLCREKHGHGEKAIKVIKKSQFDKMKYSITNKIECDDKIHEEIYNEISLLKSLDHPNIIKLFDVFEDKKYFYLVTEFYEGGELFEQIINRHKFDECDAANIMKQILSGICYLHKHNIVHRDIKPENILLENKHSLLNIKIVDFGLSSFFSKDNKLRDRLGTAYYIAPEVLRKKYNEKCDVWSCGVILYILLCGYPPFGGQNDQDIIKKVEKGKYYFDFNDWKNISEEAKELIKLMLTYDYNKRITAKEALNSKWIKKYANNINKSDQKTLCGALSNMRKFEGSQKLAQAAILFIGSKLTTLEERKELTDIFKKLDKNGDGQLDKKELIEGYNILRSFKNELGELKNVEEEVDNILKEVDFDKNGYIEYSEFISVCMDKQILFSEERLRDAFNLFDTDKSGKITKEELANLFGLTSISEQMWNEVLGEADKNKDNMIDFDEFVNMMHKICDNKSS

[6] = target: Plasmodium falciparum protein kinase 6 (PK6, PF3D7_1337100) (UniProt Q8IDW1); assay: PfPK6 kinase inhibitors, biochemical, TCAMS library (AID 1159586); details: recombinant PfPK6, Kinase-Glo ATP depletion luminescence
Sequence of Plasmodium falciparum protein kinase 6 (PK6, PF3D7_1337100) (Q8IDW1 1-305): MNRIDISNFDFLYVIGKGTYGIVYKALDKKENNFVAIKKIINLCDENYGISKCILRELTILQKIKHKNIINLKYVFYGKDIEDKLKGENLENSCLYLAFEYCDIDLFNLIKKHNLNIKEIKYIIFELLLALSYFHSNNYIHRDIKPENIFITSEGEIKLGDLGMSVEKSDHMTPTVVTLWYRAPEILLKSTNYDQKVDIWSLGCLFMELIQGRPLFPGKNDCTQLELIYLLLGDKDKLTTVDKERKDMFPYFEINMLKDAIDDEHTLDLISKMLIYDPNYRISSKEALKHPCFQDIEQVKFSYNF

[7] = target: Protein kinase 7 (PK7), Plasmodium falciparum 3D7 (PF3D7_0213400) (UniProt Q7YTF7); assay: inhibition of Plasmodium PK7 catalytic activity – biochemical, TCAMS antimalarial set, Kinase-Glo luminescence (AID 1159587); details: recombinant PfPK7, Kinase-Glo ATP depletion luminescence
Sequence of Protein kinase 7 (PK7), Plasmodium falciparum 3D7 (PF3D7_0213400) (Q7YTF7 1-343): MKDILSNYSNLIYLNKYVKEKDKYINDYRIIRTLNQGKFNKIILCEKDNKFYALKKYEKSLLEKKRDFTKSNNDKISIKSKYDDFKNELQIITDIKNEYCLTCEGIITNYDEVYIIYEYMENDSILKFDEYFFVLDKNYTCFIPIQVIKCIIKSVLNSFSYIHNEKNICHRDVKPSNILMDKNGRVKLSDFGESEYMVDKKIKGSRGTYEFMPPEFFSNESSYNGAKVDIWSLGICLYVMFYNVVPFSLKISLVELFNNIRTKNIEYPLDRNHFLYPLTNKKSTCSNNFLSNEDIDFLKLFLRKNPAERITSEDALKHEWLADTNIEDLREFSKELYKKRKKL

[8] = target: Calcium-dependent protein kinase 4 (Plasmodium falciparum (isolate 3D7)) (UniProt Q8IBS5); assay: PfCDPK4 kinase inhibitors, biochemical, TCAMS library (AID 1159588; cut-off not given, nearly all actives have IC50 up to about 0.91 µM); details: recombinant PfCDPK4, Kinase-Glo ATP depletion luminescence
Sequence of Calcium-dependent protein kinase 4 (Plasmodium falciparum (isolate 3D7)) (Q8IBS5 whole entry, looked up): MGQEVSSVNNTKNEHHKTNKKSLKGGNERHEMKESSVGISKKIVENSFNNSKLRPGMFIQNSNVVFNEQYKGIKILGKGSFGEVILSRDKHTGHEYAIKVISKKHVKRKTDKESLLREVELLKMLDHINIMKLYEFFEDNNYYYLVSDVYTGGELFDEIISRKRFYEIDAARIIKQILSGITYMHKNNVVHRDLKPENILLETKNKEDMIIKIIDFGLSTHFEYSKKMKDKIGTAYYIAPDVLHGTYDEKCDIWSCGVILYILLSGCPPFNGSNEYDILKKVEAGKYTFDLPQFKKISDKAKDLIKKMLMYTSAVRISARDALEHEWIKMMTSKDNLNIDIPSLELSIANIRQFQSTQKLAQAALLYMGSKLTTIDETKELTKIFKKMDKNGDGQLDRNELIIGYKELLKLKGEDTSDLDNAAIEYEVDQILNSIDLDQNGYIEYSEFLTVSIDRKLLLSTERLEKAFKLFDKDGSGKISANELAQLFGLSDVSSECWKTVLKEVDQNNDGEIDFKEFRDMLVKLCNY

N#Cc1cccc(NC(=O)c2ccc(S(=O)(=O)NCC3CCCN3CC3CCCCC3)cc2)c1 (stereo not drawn)
active: growth inhibition [4] 88%
inactive: growth inhibition [1] 18% | inhibition [2] 25% | inhibition [3] 4% | outcome [5] | outcome [6] | outcome [7] | outcome [8]

N#Cc1ccc(N2CCN(Cc3ccc(-c4ccc(-c5nc6ccccc6[nH]5)s4)cc3)CC2)nc1
inactive: inhibition [2] 17% | inhibition [3] 2% | outcome [5] | outcome [6] | outcome [7] | outcome [8]
active: growth inhibition [1] 63% | growth inhibition [4] 99%

COc1ccc(Nc2ccnc3cc(Cl)ccc23)cc1OC
active: growth inhibition [1] 91% | growth inhibition [4] 104%
inactive: inhibition [2] 36% | inhibition [3] 3% | outcome [5] | outcome [6] | outcome [7] | outcome [8]

O=c1c2c([nH]c3cc(Cl)ccc13)CCCC2
active: growth inhibition [1] 73% | growth inhibition [4] 96%
inactive: inhibition [2] 33% | inhibition [3] 2% | outcome [5] | outcome [6] | outcome [7] | outcome [8]

Clc1ccc(OCc2ccccc2)c(-c2nc(-c3nc4ncc(Br)cc4[nH]3)cs2)c1
active: growth inhibition [1] 77% | growth inhibition [4] 101%
inactive: inhibition [2] -7% | inhibition [3] -2% | outcome [5] | outcome [6] | outcome [7] | outcome [8]

CC1(C)N=C(N)N=C(N)N1OCCSCc1cc(Cl)sc1Cl
inactive: inhibition [3] -2% | outcome [5] | outcome [6] | outcome [7] | outcome [8]
active: growth inhibition [1] 72% | inhibition [2] 70% | growth inhibition [4] 93%

COc1ccccc1-c1cccc2c(NC(=O)Nc3ccc4nccc(N5CCN(C)CC5)c4c3)ccnc12
active: growth inhibition [4] 94%
inactive: growth inhibition [1] 34% | inhibition [2] 3% | inhibition [3] 5% | outcome [5] | outcome [6] | outcome [7] | outcome [8]

CCCc1cc(C(=O)N[C@@H](Cc2ccccc2)[C@H](O)CNC2CCOCC2)c(F)c(N2CCCCS2(=O)=O)c1
inactive: inhibition [2] -6% | inhibition [3] -3% | outcome [5] | outcome [6] | outcome [7] | outcome [8]
active: growth inhibition [1] 97% | growth inhibition [4] 97%

CC(CN1CCN(C)CC1)C(=O)Nc1ccc(-c2ccc(-c3nc4ccccc4[nH]3)s2)cc1 (stereo not drawn)
inactive: inhibition [2] 5% | inhibition [3] 4% | outcome [5] | outcome [6] | outcome [7] | outcome [8]
active: growth inhibition [1] 79% | growth inhibition [4] 100%

OC1CCCN(Cc2ccc(-c3ccc(-c4nc5ccc(F)cc5[nH]4)s3)cc2)C1 (stereo not drawn)
active: growth inhibition [1] 99% | growth inhibition [4] 100%
inactive: inhibition [2] 40% | inhibition [3] -5% | outcome [5] | outcome [6] | outcome [7] | outcome [8]

COc1ccc(NC(=O)[C@H](CC(C)C)Nc2cc(C)nc(NCC3CCCCC3)n2)cc1
active: growth inhibition [1] 92% | growth inhibition [4] 101%
inactive: inhibition [2] 7% | inhibition [3] 2% | outcome [5] | outcome [6] | outcome [7] | outcome [8]

CS(=O)(=O)Nc1ccc2[nH]cc(C3CCN(CC(O)C4CCN(C(=O)/C=C/c5ccc(Cl)c(Cl)c5)CC4)CC3)c2c1 (stereo not drawn)
inactive: growth inhibition [1] -10% | inhibition [2] 28% | inhibition [3] -3% | outcome [5] | outcome [6] | outcome [7] | outcome [8]
active: growth inhibition [4] 101%

CN1CCN(S(=O)(=O)c2cccc(Nc3nccc(N(C)c4ccc5c(c4)nc(NC(=O)c4cccs4)n5C)n3)c2)CC1
inactive: inhibition [2] 25% | inhibition [3] -6% | outcome [5] | outcome [6] | outcome [7] | outcome [8]
active: growth inhibition [1] 59% | growth inhibition [4] 99%

COc1ccc(-c2cnc(N)c(-c3ccc(O)c(OC)c3)c2)cn1
inactive: inhibition [2] 23% | inhibition [3] -1% | outcome [5] | outcome [6] | outcome [7] | outcome [8]
active: growth inhibition [1] 98% | growth inhibition [4] 97%

CCCc1cc(OC)c(CC2c3cccc(O)c3CCN2C)cc1OC (stereo not drawn)
active: growth inhibition [1] 99% | growth inhibition [4] 100%
inactive: inhibition [2] 3% | inhibition [3] 0% | outcome [5] | outcome [6] | outcome [7] | outcome [8]

CCCc1cc(C(=O)N[C@@H](Cc2ccccc2)[C@H](O)CNC(C)(C)c2cccc(OC)c2)c(F)c(N2CCCC2=O)c1
active: growth inhibition [1] 98% | growth inhibition [4] 98%
inactive: inhibition [2] 7% | inhibition [3] 0% | outcome [5] | outcome [6] | outcome [7] | outcome [8]

CCCCCC(C)N=C(Nc1ccc([N+](=O)[O-])cc1O)Nc1ccccc1Br (stereo not drawn)
inactive: inhibition [2] -1% | inhibition [3] 5% | outcome [5] | outcome [6] | outcome [7] | outcome [8]
active: growth inhibition [1] 98% | growth inhibition [4] 99%

NC(N)=Nc1nc(-c2ccc(NC(=O)Nc3cccc(-c4csc(N=C(N)N)n4)c3)cc2)cs1
inactive: inhibition [2] -9% | inhibition [3] 3% | outcome [5] | outcome [6] | outcome [7] | outcome [8]
active: growth inhibition [1] 80% | growth inhibition [4] 94%

Fc1ccc2nc(-c3cccc(-c4ccc(CN5CCCCC5)cc4)c3)[nH]c2c1
inactive: inhibition [2] 46% | inhibition [3] -2% | outcome [5] | outcome [6] | outcome [7] | outcome [8]
active: growth inhibition [1] 97% | growth inhibition [4] 99%

CS(=O)(=O)c1ccc(CNCc2cccc(-c3cccc(-c4nc5ccccc5[nH]4)c3)c2)cc1
inactive: growth inhibition [1] 47% | inhibition [2] 3% | inhibition [3] -7% | outcome [5] | outcome [6] | outcome [7] | outcome [8]
active: growth inhibition [4] 101%

Cc1cc(C)c(C)c(OCCCON2C(N)=NC(N)=NC2(C)C)c1C
inactive: inhibition [3] -4% | outcome [5] | outcome [6] | outcome [7] | outcome [8]
active: growth inhibition [1] 95% | inhibition [2] 64% | growth inhibition [4] 94%

CC(C)Oc1cccc(-c2ccc(C(=O)NCC3CCCN(Cc4cccc(C(F)(F)F)c4)C3)s2)c1 (stereo not drawn)
inactive: growth inhibition [1] 28% | inhibition [2] 10% | inhibition [3] -2% | outcome [5] | outcome [6] | outcome [7] | outcome [8]
active: growth inhibition [4] 91%

O=C(Cn1c(CCc2cccc(F)c2F)nc(=O)c2cccnc21)N(Cc1ccc(-c2ccc(C(F)(F)F)cc2)cc1)C1CCN(C2CCSCC2)CC1
inactive: inhibition [2] 49% | inhibition [3] 3% | outcome [5] | outcome [6] | outcome [7] | outcome [8]
active: growth inhibition [1] 63% | growth inhibition [4] 101%

Cc1cccc2[nH]c(-c3ccc(-c4ccc(NC(=O)Nc5ccc(F)c(F)c5F)cc4)cc3)nc12
inactive: inhibition [3] -1% | outcome [5] | outcome [6] | outcome [7] | outcome [8]
active: growth inhibition [1] 97% | inhibition [2] 51% | growth inhibition [4] 100%

COc1ccc(CNC2CCN(C)CC2)cc1-c1ccc(S(=O)(=O)NCc2cccnc2)s1
inactive: growth inhibition [1] 3% | inhibition [2] 10% | inhibition [3] -4% | outcome [5] | outcome [6] | outcome [7] | outcome [8]
active: growth inhibition [4] 100%

COc1ccc2nccc(N3CCC(O)(CCNCc4ccc5c(n4)NC(=O)CS5)CC3)c2n1
active: growth inhibition [4] 99%
inactive: growth inhibition [1] 21% | inhibition [2] 10% | inhibition [3] 0% | outcome [5] | outcome [6] | outcome [7] | outcome [8]

CCCOc1ccccc1-c1nc2[nH]c3c(c2c(=O)[nH]1)CCN(C)C3
active: growth inhibition [1] 70% | growth inhibition [4] 87%
inactive: inhibition [2] 8% | inhibition [3] -6% | outcome [5] | outcome [6] | outcome [7] | outcome [8]

CS(=O)(=O)N(c1ccccc1)c1cc(C(=O)N[C@@H](Cc2ccccc2)[C@H](O)CNC2CCCCC2)cc(N2CCCC2=O)c1
inactive: inhibition [2] 8% | inhibition [3] -3% | outcome [5] | outcome [6] | outcome [7] | outcome [8]
active: growth inhibition [1] 97% | growth inhibition [4] 100%

O=C(C=Cc1cccs1)Nc1ccc(-c2nc3ccccc3[nH]2)cc1
inactive: growth inhibition [1] 3% | inhibition [2] -4% | inhibition [3] 4% | outcome [5] | outcome [6] | outcome [7] | outcome [8]
active: growth inhibition [4] 83%

Cc1ccc(CN(Cc2ccc(C(=O)N(C)C)cc2)Cc2ccc3c(c2)OCCO3)cc1C
inactive: inhibition [2] 10% | inhibition [3] 0% | outcome [5] | outcome [6] | outcome [7] | outcome [8]
active: growth inhibition [1] 87% | growth inhibition [4] 91%

FC(F)(F)c1cccc(Nc2nc(-c3ccccc3)nc3ncccc23)c1
inactive: inhibition [2] 17% | inhibition [3] -1% | outcome [5] | outcome [6] | outcome [7] | outcome [8]
active: growth inhibition [1] 97% | growth inhibition [4] 97%

Cc1cc(NC(=O)Nc2ccc3nccc(N4CCN(C)CC4)c3c2)ccc1Br
inactive: inhibition [2] 31% | inhibition [3] -2% | outcome [5] | outcome [6] | outcome [7] | outcome [8]
active: growth inhibition [1] 100% | growth inhibition [4] 101%

COc1cc2c(OC)cccc2cc1CNCCCCCCNCc1cc2cccc(OC)c2cc1OC
inactive: growth inhibition [1] 7% | inhibition [3] 1% | outcome [5] | outcome [6] | outcome [7] | outcome [8]
active: inhibition [2] 59% | growth inhibition [4] 95%

O=C(NC1CCCCC1)c1ccc(O)c(-c2cccc(C(F)(F)F)c2)c1
inactive: inhibition [2] 8% | inhibition [3] 0% | outcome [5] | outcome [6] | outcome [7] | outcome [8]
active: growth inhibition [1] 87% | growth inhibition [4] 97%

Cn1cc(C(=O)Nc2cccc(-c3cccc(-c4nc5ccccc5[nH]4)c3)c2)n(C)c1=O
active: growth inhibition [1] 60% | growth inhibition [4] 99%
inactive: inhibition [2] 0% | inhibition [3] -6% | outcome [5] | outcome [6] | outcome [7] | outcome [8]

Oc1ccc(Cl)cc1-c1cc(C(F)(F)F)nc(-c2ccccc2)n1
inactive: inhibition [2] 20% | inhibition [3] 3% | outcome [5] | outcome [6] | outcome [7] | outcome [8]
active: growth inhibition [1] 92% | growth inhibition [4] 99%

CC(C)NCc1cccc(-c2ccc(NC(=O)c3ccc(C#N)cc3)cc2)c1
inactive: growth inhibition [1] 8% | inhibition [2] 15% | inhibition [3] 3% | outcome [5] | outcome [6] | outcome [7] | outcome [8]
active: growth inhibition [4] 99%

COc1ccc(-c2ccc(NC(=O)c3cccc(Cl)c3)cc2)cc1CN1CCC(O)CC1
active: growth inhibition [4] 102%
inactive: growth inhibition [1] 12% | inhibition [2] 15% | inhibition [3] -5% | outcome [5] | outcome [6] | outcome [7] | outcome [8]

Cc1cc(N(CCO)CCCN2CCCCC2)nc(Nc2ccc(Cl)cc2)n1
active: growth inhibition [4] 100%
inactive: growth inhibition [1] 18% | inhibition [2] 12% | inhibition [3] -9% | outcome [5] | outcome [6] | outcome [7] | outcome [8]

Cc1cc2ncn(-c3ccnc(N4CCN(CCCN5CCCC5)CC4)n3)c2cc1C
inactive: growth inhibition [1] 49% | inhibition [2] 24% | inhibition [3] -4% | outcome [5] | outcome [6] | outcome [7] | outcome [8]
active: growth inhibition [4] 100%

COc1ccc(-c2ccc(CNCc3ccccc3)cc2)cc1S(=O)(=O)NCCN1CCCC1
inactive: inhibition [2] 36% | inhibition [3] -3% | outcome [5] | outcome [6] | outcome [7] | outcome [8]
active: growth inhibition [1] 76% | growth inhibition [4] 102%
